Assay results from PubChem BioAssay AID463082 (The Scripps Research Institute Molecular Screening Center, 2010).
In all, about 330,000 compounds went through this assay and about 4,900 (1.5%) were called active.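 The calls were made as follows: active = inhibition above the mean inhibition across the screen plus 3 SD (cut at about 25% in these data); inactive = the rest.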 The entries come from a sample that favours actives as a whole.

Target: Platelet-activating factor acetylhydrolase (Homo sapiens) (UniProt Q13093)
Test: pPAFAH enzyme inhibitors, primary screen, biochemical, fluorescence polarization, human (AID 463082);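 also: inhibitors block binding of the rhodamine activity-based probe so polarization drops; 0% = enzyme with DMSO and 100% = wells lacking pPAFAH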
Settings: recombinant pPAFAH, FP-rhodamine probe fluorescence polarization; at 3.39 µM; active compounds read high

Sequence of Platelet-activating factor acetylhydrolase (Homo sapiens) (Q13093 whole entry, looked up): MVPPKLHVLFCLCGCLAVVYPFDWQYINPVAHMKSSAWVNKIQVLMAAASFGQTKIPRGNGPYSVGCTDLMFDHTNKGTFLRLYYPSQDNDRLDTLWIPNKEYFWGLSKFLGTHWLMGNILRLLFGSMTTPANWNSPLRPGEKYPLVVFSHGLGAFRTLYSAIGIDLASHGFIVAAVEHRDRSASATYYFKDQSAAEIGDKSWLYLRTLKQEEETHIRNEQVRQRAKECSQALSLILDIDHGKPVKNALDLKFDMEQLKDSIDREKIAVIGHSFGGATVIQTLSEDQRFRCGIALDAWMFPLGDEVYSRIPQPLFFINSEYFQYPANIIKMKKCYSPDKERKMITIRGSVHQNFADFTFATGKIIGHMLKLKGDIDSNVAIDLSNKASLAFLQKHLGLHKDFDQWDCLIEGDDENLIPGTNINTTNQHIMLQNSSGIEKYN

SMILES | inhibition
Cc1cnc(C)c(N2CCN(C(=O)C3CCC(=O)N(CCc4cccc(F)c4)C3)CC2)n1 (stereo unspecified) | 4.96% (inactive)
CC(C)N(C(=O)[C@H]1C[C@H](CC(=O)NC(C)(C)C)C(=O)N2CCc3c([nH]c4ccc(Cl)cc34)[C@]12C)C(C)C | 3.29% (inactive)
O=C(CCCN1C(=O)/C(=C/c2cccs2)SC1=S)Nc1ccc(O)cc1 | 1.25% (inactive)
CN(C(=O)CSc1nnc(-c2ccc3c(c2)OCO3)o1)C1CCS(=O)(=O)C1 (stereo unspecified) | -3.28% (inactive)
CC(=O)Nc1ccc(S(=O)(=O)Nc2ccc(N3CCOCC3)c(F)c2)cc1 | 5.29% (inactive)
O=C(Cc1ccccc1)NC(=S)Nc1ccc(N2CCCCC2)cc1 | 28.6% (active)
Oc1c(Cl)cc(Cl)c(Cl)c1Cc1c(O)c(Cl)cc(Cl)c1Cl | 68.2% (active)
CC(C)C(C)(C#N)NC(=O)CSc1nncn1-c1ccccc1 (stereo unspecified) | 3.15% (inactive)
Cc1ccn2c(=O)nc(SCC(=O)NCc3ccc4c(c3)OCO4)nc2c1 | 10.4% (inactive)
O=C(Nc1ccc(F)c([N+](=O)[O-])c1)C1CCCO1 (stereo unspecified) | -1.09% (inactive)
Cn1nc([N+](=O)[O-])nc1Sc1ccc(C(C)(C)C)cc1 | 8.17% (inactive)
S=C(NCCc1ccccc1)NCC1CCCO1 (stereo unspecified) | 3.38% (inactive)
Cc1ccc(C)c(NC(=O)CCC(=O)N/N=C2/CC(=O)CC(C)(C)C2)c1 | 34.2% (active)
NCCN1CCN2C(=O)CN(C(=O)c3ccccc3)CC12 (stereo unspecified) | 0.84% (inactive)
COc1ccccc1NC(=O)CCN1CCN(c2ccc(Cl)cc2)CC1 | 6.99% (inactive)
COC(=O)c1ccc(CNC(=O)c2ccc3oc(C(C)C)nc3c2)cc1 | -0.67% (inactive)
COC(=O)c1c(NC(=O)CCN2CCOCC2)sc2c1CCCC2 | 7.3% (inactive)
CC(C)(C)OC(=O)C[C@H]1C/C=C\C[C@@H](CC(=O)N[C@H](CO)Cc2ccccc2)C(=O)NC[C@@H](c2ccccc2)OC1=O | 1.87% (inactive)
CC(CC(=O)N1CCN(c2ccccc2)CC1)c1ccccc1 (stereo unspecified) | 0.04% (inactive)
CCc1cc2c(=O)c(-c3nc4ccccc4n3C)c(CCCC(=O)O)oc2cc1OC(=O)C(C)(C)C | 3.51% (inactive)
NNC(=O)c1oc2nc(-c3ccccc3)cc(-c3ccco3)c2c1N | 37.4% (active)
CN(C)/C=N/c1cc(=O)n(C)c(=O)n1CC1CC1 | -0.49% (inactive)
COc1cccc(CNC(=O)CCC2CCCN(C(=O)c3ccc(F)c(Cl)c3)C2)c1 (stereo unspecified) | 42.8% (active)

SMILES | inhibition
CCOc1ccc(NS(=O)(=O)c2ccc(C(=O)NC3CCN(Cc4ccccc4)CC3)cc2)cc1 | 24.1% (inactive)
Cc1ccccc1C(=O)NC(=S)Nc1ccc(N2CCN(C(=O)c3ccccc3)CC2)cc1 | 8.73% (inactive)
Cc1ccc(NC(=O)CSc2nc(CSc3ccc(C)cc3)cc(=O)[nH]2)cc1 | 17.3% (inactive)
COc1cc(CCC(=O)Nc2ccncc2Cl)cc(OC)c1OC | 3.7% (inactive)
CN(CC(=O)NC1CCCCC1)S(=O)(=O)c1cccc2cccnc12 | 14.6% (inactive)
COc1ccc(OC)c(Nc2nc(-c3ccc(O)c(O)c3)cs2)c1 | 49.9% (active)
CC(Oc1ccc(F)cc1F)C(=O)/C=C/N(C)C (stereo unspecified) | 0.46% (inactive)
Cc1ccccc1NC(=O)CCNS(=O)(=O)c1ccc2[nH]c(=O)oc2c1 | 0.18% (inactive)
COc1ccc(/C=C2/S/C(=N/N=C3\CC4CCC3(C)C4(C)C)NC2=O)cc1 (stereo unspecified) | 5.69% (inactive)
CN(C)S(=O)(=O)c1cccc(NC(=S)N/N=C/C(=O)c2ccccc2)c1 | 12.9% (inactive)
COC(=O)c1onc(-c2c(OC)cc(OC)cc2OC)c1C(=O)OC | -0.73% (inactive)
C=CCn1c(=S)[nH]c2nc3c(cc2c1=O)COC(C)(C)C3 | -1.93% (inactive)
CCOC(=O)C1=C(C)OC(N)=C(C#N)C1c1cncc(-c2ccc(F)cc2)c1 (stereo unspecified) | 2.24% (inactive)
O=C(NCc1ccc(F)cc1)C(c1ccccc1)N(C(=O)c1csnn1)C1CC1 (stereo unspecified) | -2.59% (inactive)
Nc1cccc(S(=O)(=O)Nc2ccc(SC(F)F)cc2)c1 | 26.6% (active)
CCc1ccc(NC(=O)CN2C(=O)CSC2=O)cc1 | -3.77% (inactive)
O=C(Nc1ccccc1)c1ccc2nsnc2c1 | -5.05% (inactive)
O=C(Cn1cc(C(F)(F)F)ccc1=O)Nc1ccc2c(c1)OCCO2 | 0.39% (inactive)
COc1cc(C(=O)NCC(=O)NCCSc2ccc(Br)cc2)cc(OC)c1OC | 2.53% (inactive)
COc1cccc(NS(=O)(=O)c2ccc3[nH]cc(C(=O)NCCCOC(C)C)c(=O)c3c2)c1 | 29% (active)
CCC(=O)Nc1nnc(S(=O)(=O)N(CC(C)C)c2ccccc2)s1 | 3.99% (inactive)
O=C(Nc1nnc(CCOCCOCCc2nnc(NC(=O)c3ccco3)s2)s1)c1ccco1 | 8.62% (inactive)
COc1ccc(Cl)cc1NC(=O)COC(=O)C(CC(C)C)N1C(=O)C2CC=CCC2C1=O (stereo unspecified) | -2.85% (inactive)

SMILES | inhibition
COCC1CCCN(Cc2nc(-c3ccc4c(c3)OCO4)no2)C1 (stereo unspecified) | 0.91% (inactive)
Cc1snc(SCc2c(F)cccc2Cl)c1C#N | 24.7% (active)
Cc1ccc2nc(SCC(=O)Nc3cccc4ccccc34)nc(=O)n2c1 | 3.47% (inactive)
O=C(CNC(=O)c1ccccc1Br)NCCSc1ccc(Br)cc1 | 6.87% (inactive)
Cc1cccc(CCNS(=O)(=O)c2ccc3c(c2)NC(=O)CO3)c1 | 9.07% (inactive)
CCOC(=O)c1nc(Nc2ccc(C(=O)OC)cc2)c2ccccc2n1 | -0.04% (inactive)
CN(c1ccccc1)c1ccc(/C=c2\s/c(=C(/C#N)C(=O)C(C)(C)C)n(Cc3ccco3)c2=O)cc1 | -0.46% (inactive)
CC(C)CC(=O)Nc1cc(C(F)(F)F)ccc1N1CCOCC1 | -1.9% (inactive)
O=C(CCCN1C(=O)/C(=C\c2ccco2)SC1=S)Nc1cccc2ccccc12 | 27.9% (active)
CC(C)NC(=O)C(=O)NCCN1CCN(S(=O)(=O)c2ccc(Cl)cc2)CC1 | 2.1% (inactive)
COc1ccc(/C=N/NC(=O)c2ccc3c(c2)OCCO3)c(OC)c1 | 11.5% (inactive)
O=C(NCCc1ccco1)c1nn(Cc2ccccc2)c(=O)c2ccccc12 | 1.41% (inactive)
COc1ccc(C(=O)/C=C/c2ccc(OC3CSC3)cc2)cc1 | 1.34% (inactive)
Cc1nc2ccccc2c(=O)n1-c1ccc(F)c(NC(=O)c2cccs2)c1 | -0.28% (inactive)
Cc1ccc(CSc2nsc(C)c2C#N)cc1 | 8.61% (inactive)
COc1ccccc1C(CNC(=O)c1cccc(NS(=O)(=O)c2ccc(Br)cc2)c1)N(C)C (stereo unspecified) | 4.01% (inactive)
Cc1ccc(S(=O)(=O)NCc2csc(C)n2)c(C)c1 | 57.6% (active)
CC(C)C1N=C2c3ccccc3N=C(SCC(=O)c3ccc(O)c(O)c3)N2C1=O (stereo unspecified) | 55.4% (active)
CC(C)n1c(=S)[nH]c2cc(C(F)(F)F)ccc21 | 3.35% (inactive)
O=C1NN(c2ccccc2)C(=O)/C1=C/c1ccc(-c2cccc(C(=O)O)c2)o1 | 18.6% (inactive)
O=C(CN1C(=O)c2ccc([N+](=O)[O-])cc2C1=O)Nc1nnc(C2CC2)s1 | 0.34% (inactive)
CCCCCCCC(=O)OC(CN1CCCCCC1)CN1CCCC1=O (stereo unspecified) | -5.64% (inactive)
O=C(Nc1ccccc1C(=O)N1CCOCC1)c1ccc(CSc2ccccc2)cc1 | 4.67% (inactive)

SMILES | inhibition
Nc1nc(Br)c2ccccc2c1-c1ccc(F)cc1 | 29.3% (active)
CC(=O)c1ccc(S(=O)(=O)NCCC(=O)N2CCN(c3ccccn3)CC2)cc1 | -1.99% (inactive)
Fc1ccccc1/C=C1\CCCC2=C1Nc1ncnn1C2c1ccccc1F (stereo unspecified) | 14% (inactive)
CCN(CC)C(=O)[C@H]1C[C@H](CC(=O)NCC23CC4CC(CC(C4)C2)C3)C(=O)N2CCc3c([nH]c4cc(CCC(=O)N(C)C)ccc34)[C@]12C | 27.5% (active)
O=C(NCCN1CCOCC1)c1cccc(S(=O)(=O)Nc2ccc(F)cc2)c1 | 22.9% (inactive)
N#CC1=C(N)Oc2cc(O)ccc2C1C1CCCCC1 (stereo unspecified) | 2.82% (inactive)
O=C(CNC(=O)c1cc(=O)[nH]c2ccccc12)Nc1ccc(F)c(F)c1 | 0.37% (inactive)
Cc1ccccc1CS(=O)(=O)CC1(O)CCN(C(=O)c2cccc(C(F)(F)F)c2)CC1 | -7.07% (inactive)
Cc1ccc(C(=O)Nc2ccc3c(c2)OCO3)cc1S(=O)(=O)N1CCCCC1 | 14.5% (inactive)
N#CC1=C(N)C(C#N)(C#N)[C@H](c2ccsc2)[C@H]2COCC=C12 | 3.03% (inactive)
O=C1C(=O)N(CCCO)C(c2ccccc2)/C1=C(\O)c1ccc(Br)cc1 (stereo unspecified) | 2.67% (inactive)
Cc1cc(C)n(C(=O)c2ccc(C)c(S(=O)(=O)N3CCOCC3)c2)n1 | 2.24% (inactive)
O=C(NCCCN1CCCC1=O)c1ccc(S(=O)(=O)Nc2ccccc2)cc1 | 28.1% (active)
O=C(Nc1cc(C(F)(F)F)ccc1Cl)c1cc2nc3c(c(C(F)(F)F)n2n1)CCCC3 | 8.15% (inactive)
COc1ccc(C(CNC(=O)c2cccc(S(=O)(=O)Nc3ccccc3Cl)c2)N2CCOCC2)cc1 (stereo unspecified) | -3.75% (inactive)
CCOC(=O)c1c(-c2ccccc2)oc2ccc(OCC(=O)NN)cc12 | 3.22% (inactive)
O=S(=O)(Nc1ncnc2sccc12)c1cccc(F)c1 | 12.2% (inactive)
C=CCN1C=C2C(=O)C(C)(OC(=O)CCc3ccccc3)C(=O)C=C2C=C1c1ccc(C#N)cc1 (stereo unspecified) | 12.6% (inactive)
COc1ccc(CN2C(CC(=O)Nc3cccnc3)c3ccc(C(F)(F)F)cc3S2(=O)=O)cc1 (stereo unspecified) | 6.11% (inactive)
CCN(CC)S(=O)(=O)c1cc([N+](=O)[O-])ccc1NNC(=O)Nc1ccccc1 | 12% (inactive)
O=C(NN=Cc1ccc(N2CCOCC2)cc1)c1cc2ccccc2cc1O | 23.5% (inactive)
COc1ccc(C(=O)NC(=S)Nc2ccccc2N2CCN(S(C)(=O)=O)CC2)cc1OC | 51.7% (active)
